Reference: PubChem BioAssay (Tox21)
A number with no mark means an inactive call. The call rests on the fitted dose curve; in most records, active means well fitted activation curve with a large enough effect in the repeat runs; inconclusive means weak or mixed curves; inactive means flat fitted curve, though single readings scatter.

molecular target: KiSS-1 receptor (Homo sapiens) (UniProt Q969F8); assay: Human kisspeptin (KISS1R) small molecule agonists, calcium flux assay in KISS1R-HEK293 cells (AID 1920064); conditions: KISS1R-HEK293, calcium flux fluorescence, agonist; series mostly up to 76.8 µM; activation: at the top concentration
Sequence (Q969F8 whole entry, looked up): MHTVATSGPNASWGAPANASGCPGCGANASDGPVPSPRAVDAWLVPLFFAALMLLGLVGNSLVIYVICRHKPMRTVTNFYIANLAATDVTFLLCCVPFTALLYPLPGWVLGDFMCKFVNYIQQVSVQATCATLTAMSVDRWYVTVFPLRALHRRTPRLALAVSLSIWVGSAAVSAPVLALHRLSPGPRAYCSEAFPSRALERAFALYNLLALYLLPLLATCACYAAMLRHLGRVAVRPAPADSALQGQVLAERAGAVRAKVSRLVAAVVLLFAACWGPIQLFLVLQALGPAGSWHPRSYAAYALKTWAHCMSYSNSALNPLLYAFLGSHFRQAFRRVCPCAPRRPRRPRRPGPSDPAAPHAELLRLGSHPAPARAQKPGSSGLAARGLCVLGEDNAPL
Text: National Center for Advancing Translational Sciences [NCATS]
Division of Preclinical Innovation [DPI]
U.S. Environmental Protection Agency [EPA]
National Institutes of Environmental Health Sciences [NIEHS]
National Toxicology Program [NTP]
U.S. Food and Drug Administration [FDA]
Kisspeptin and its receptor KISS1R play key roles in mammalian reproduction due to their involvement in the onset of puberty and control of the hypothalamic-pituitary-gonadal axis such as regulates GnRH release from the hypothalamus. The kisspeptin/KISS1R system also plays a direct role in peripheral organs (including the ovary, testis, uterus, and placenta) and is implicated in reproductive diseases such as miscarriage and polycystic ovary syndrome (PCOS). Abnormal KISS1R activity is associated with abnormal puberty, infertility, endometriosis, and hormone-dependent tumors. The KISS1 receptor (KISS1R, also called GPR54), a G-protein-coupled receptor (GPCR), acts (through phospholipase C) to increase intracellular inositol trisphosphate and then release intracellular calcium stores. Cell-based KISS1R-HEK293 assay is using HEK293 cells that have been genetically engineered to express the human KISS1R, which activity can be measured by calcium signaling. A compound/drug can activate (agonist) KISS1R that can be monitored by levels of intracellular calcium.
KISS1R-HEK293 cells developed by Codex Corp contain human KISS1R gene, which was stably integrated into HEK 293 cells. The compound activation can be detected by fluorescence intensity via calcium flux assay. This cell line has been used to screen the Tox21 10K compound library to identify agonists of KISS1R.
KISS1R-Hek293 cells were dispensed at 1500 cells/4uL/well in 1536-well black wall/clear bottom plates using a multidrop dispenser. After the assay plates were incubated at a 37 C/5% CO2 incubator for 18 hours, 4 microL of Calcium Dye Solution was added to each well. The plates were incubated at 37 C for 1 hour. And then 23 nL of compounds dissolved in DMSO, positive controls, or DMSO only was transferred to the assay plate by a pin tool station. The fluorescence intensity in the plates was measured using FDSS 7000EX kinetic plate reader with a filter set of Ex/Em=480/540 for 3 min at 1 sec intervals. Each test compound was measured at 15 concentrations and in triplicates.
On the % scale 0 is the no-effect control and ±100 the full control effect.

SMILES	activation
COc1ccc([C@@H]2Sc3ccccc3NC(=O)[C@@H]2O)cc1	-0.803% [at 35.3 µM]
CC(C)(O)c1ccc(CNC(=O)c2cccnc2Oc2ccc3nonc3c2)cc1	-0.264%
CCc1cc(Cc2cc(CC)cc(C(C)(C)C)c2O)c(O)c(C(C)(C)C)c1	4.19%
CCN(CC)CCNC(=O)COc1ccc(Cl)cc1	-0.621% [at 35.3 µM]
COc1ccc(C(=O)Nc2ccccc2)cc1[N+](=O)[O-]	-0.392%
CCCCCCCC/C=C/C(=O)O	-1.88% [at 35.3 µM]
NS(=O)(=O)c1cc(C(=O)NN2C[C@H]3[C@H]4CCC(C4)[C@H]3C2)ccc1Cl	-0.296% [at 35.3 µM]
Cc1nc(C)nc(N2C[C@@H](C)N(c3ccnc([C@@H](C)O)n3)[C@@H](C)C2)n1	0.989% [at 35.3 µM]
CO[Si](CCC1CCC2OC2C1)(OC)OC (stereo not given)	0.47%
CC(C)(C)NSc1nc2ccccc2s1	-0.997%
CC(C)c1cc(C(C)C)cc(C(C)C)c1	0.101%
C[n+]1ccccc1/C=N/O	0.11% [at 35.3 µM]
C[C@@H](O)[C@H](N)C(=O)O	-0.197% [at 15.8 µM]
CC(C(O)c1ccc(O)cc1)N1CCC(Cc2ccccc2)CC1 (stereo not given)	-0.498% [at 35.3 µM]
CC1=C(C)C(=O)C(CCCCC#CCCCC#CCO)=C(C)C1=O	1.09% [at 35.3 µM]
CC(C)(O)CCc1ccccc1	-2.96%
CCOC(=O)Nc1ccc(NCc2ccc(F)cc2)nc1N	0.796% [at 35.3 µM]
CC(C)CC(=O)C1C(=O)c2ccccc2C1=O	-2.27%
CC(C)COC(=O)c1ccccc1	-1.77%
CC(C)(C)C1(CCc2ccc(Cl)cc2)CO1 (stereo not given)	0.954%

SMILES	activation
N=C1C=CC(=C(c2ccc(N)cc2)c2ccc(N)cc2)C=C1	-1.89%
CNS(=O)(=O)CCc1ccc2[nH]cc(C3CCN(C)CC3)c2c1	-0.168% [at 35.3 µM]
Nc1cccc(S(=O)(=O)c2cccc(N)c2)c1	-1%
CC1(C)OC(=O)Nc2ccc(Br)cc21	-0.306% [at 35.3 µM]
O=C(OCCN1CCOCC1)c1cccnc1Nc1cccc(C(F)(F)F)c1	-0.138% [at 35.3 µM]
CC1=NS(=O)(=O)c2cc(Cl)ccc2N1	0.597% [at 35.3 µM]
CCOC(=O)CC#N	-1.32%
CCOC(=O)c1cnc2c(cnn2CC)c1NN=C(C)C	-1.07% [at 35.3 µM]
O=C(O)CC(C(=O)O)S(=O)(=O)O (stereo not given)	-0.198%
C=C1C(CCl)(CCl)C2(Cl)C(Cl)C(Cl)C1(Cl)C2(Cl)Cl (stereo not given)	0.399%
CC(C)(O)c1ccccc1	0.515%
CCn1cc(C(=O)O)c(=O)c2cc(F)c(N3CCNCC3)cc21	0.0861% [at 35.3 µM]
COc1cc(C(=O)NCCCCCC(=O)O)cc(OC)c1OC	-0.586% [at 35.3 µM]
CCCCCO	1.16%
O=C(Nc1cccc2c(=O)cc(-c3nn[nH]n3)oc12)c1ccc(OCCCCc2ccccc2)cc1	-2.35% [at 35.3 µM]
Cc1ccc(/C=N/n2c(-c3ccccc3)csc2=S)cc1	0.0169% [at 35.3 µM]
C=CC(=O)OCCOCC(CC)(COCCOC(=O)C=C)COCCOC(=O)C=C	10.8%
CCN(CCCCOC(=O)c1ccc(OC)c(OC)c1)C(C)Cc1ccc(OC)cc1 (stereo not given)	0.852% [at 35.3 µM]
O=CNNC=O	0.624%
CC(C)=CCC/C(C)=C\C#N	-0.0208%
